{"source": "PubChem BioAssay AID1566", "about": "(Sanford-Burnham Center for Chemical Genomics, 2009)", "note": "“And” between values parts separate entries of the source, which are not always exact repeats. Equal entries are not always repeated. In all, about 290,000 compounds went through this assay and about 1,800 (0.62%) were called active. No stated cut-off is given here; in the data, active means inhibition above about 50%; inactive means the rest. The entries come from a sample that favours actives as a whole."}
{"assay": "inhibition of NOD2-driven NF-kB reporter – cell-based, luminescence, uHTS, HEK293 (AID 1566)", "conditions": "HEK293 NOD2/NF-kB luciferase reporter, at 4 µM, stronger effect = higher value"}
{"compound": "CCN(CC)S(=O)(=O)c1cccc(C(=O)N[C@@H](C)c2nc3ccccc3[nH]2)c1", "inhibition": "11.7% (inactive)"}
{"compound": "c1ccc(COCCC2CO2)cc1", "note": "(stereo unspecified)", "inhibition": "-8.4% (inactive)"}
{"compound": "CCOCC(=O)Nc1cccc(Br)c1", "inhibition": "-5.5% (inactive)"}
{"compound": "CCOc1cc(/C=C2\\NC(=S)N(C)C2=O)ccc1OCc1ccc(C(=O)O)cc1", "inhibition": "-3% (inactive)"}
{"compound": "N#Cc1c(-c2ccc(Cl)cc2)cc(-c2ccccc2)nc1SCC(=O)O", "inhibition": "26% (inactive)"}
{"compound": "Cc1n[nH]c(=O)nc1NC1CCCCC1", "inhibition": "3% (inactive)"}
{"compound": "CC(CCc1ccccc1)NC(=O)C(=O)c1c[nH]c2ccccc12", "note": "(stereo unspecified)", "inhibition": "6.1% (inactive)"}
{"compound": "CCOc1ccc2[nH]c(=O)c(CN(CC3CCCN3CC)C(=O)NCc3ccccc3)cc2c1", "note": "(stereo unspecified)", "inhibition": "13.6% (inactive)"}
{"compound": "COc1ccc(S(=O)(=O)N2CCC(N3CCN(c4ccccc4)CC3)CC2)cc1", "inhibition": "16.7% (inactive)"}
{"compound": "CCN(CC)CCNC(=O)c1cccc(NC(=O)C(=O)c2ccccc2NC(C)=O)c1", "inhibition": "3.6% (inactive)"}
{"compound": "CC(=O)Nc1cccc2c1C(=O)N(c1cccc(OC(C)=O)c1)C2=O", "inhibition": "17.8% (inactive)"}
{"compound": "Cc1ncc(CO)c(/C=N/Nc2ccc(C(F)(F)F)cn2)c1O", "inhibition": "59.1% (active)"}
{"compound": "NC(=O)CSc1nc2ccccc2c(=O)n1Cc1ccccc1", "inhibition": "5.3% (inactive)"}
{"compound": "Cc1ccc(OCC(=O)c2cc(C)n(CC(F)(F)F)c2C)c([N+](=O)[O-])n1", "inhibition": "23% (inactive)"}
{"compound": "COc1ccc(NC(=O)CSc2ncnc3c2sc2ccccc23)c(OC)c1", "inhibition": "-3.6% (inactive)"}
{"compound": "CCn1c(C)c2c(C)nnc(C)c2c1C", "inhibition": "8.3% (inactive)"}
{"compound": "Cc1ccc(C)c(C(=O)CN2C(=O)c3ccccc3S2(=O)=O)c1", "inhibition": "-15% (inactive)"}
{"compound": "COc1ccccc1CNC(=O)CCc1nnc2ccc(NCCCN3CCCC3=O)nn12", "inhibition": "12.8% (inactive)"}
{"compound": "CCc1cc2c3c(c1)C(C)CC(C)(C)N3C(=O)C2=O", "note": "(stereo unspecified)", "inhibition": "11.8% (inactive)"}
{"compound": "COc1ccc(-c2cnc(N)nc2-c2ccc(OCc3ccccc3)cc2O)cc1", "inhibition": "-4.2% (inactive)"}
{"compound": "CCc1ccc(S(=O)(=O)NCc2cn3ccsc3n2)s1", "inhibition": "13.4% (inactive)"}
{"compound": "CC(C(=O)NCc1ccccc1)N1CCN(c2ccc(F)cc2)CC1", "note": "(stereo unspecified)", "inhibition": "5.1% (inactive)"}
{"compound": "Nc1ccc(S(=O)(=O)O)cn1", "inhibition": "7.7% (inactive) and 2.4% (inactive)"}
{"compound": "COC(=O)c1ccccc1NS(=O)(=O)c1ccc(NC(C)=O)cc1", "inhibition": "1.9% (inactive)"}
{"compound": "O=c1[nH]c(SCc2ccccc2F)nc2ccccc12", "inhibition": "8.9% (inactive)"}
{"compound": "CC(O)c1cccc(NC(=O)Nc2cccc(NC(=O)Nc3cccc(C(C)O)c3)c2)c1", "note": "(stereo unspecified)", "inhibition": "73.1% (active)"}
{"compound": "CC1CCCN(c2ncnc3c2cnn3-c2ccc(Cl)cc2)C1", "note": "(stereo unspecified)", "inhibition": "86.2% (active)"}
{"compound": "COc1cc(C(=O)OCC(=O)N2CCCCC2C)ccc1OCc1c(C)noc1C", "note": "(stereo unspecified)", "inhibition": "-27.2% (inactive)"}
{"compound": "Cc1cc(C(=O)CN2C(=O)c3ccccc3C2=O)c(C)n1Cc1cccs1", "inhibition": "19% (inactive)"}
{"compound": "Clc1ccc(C2[C@H]3CN(Cc4ccc(-c5ccccc5)cc4)[C@H](c4ccccc4)C34CC2(c2ccccc2)C4)cn1", "note": "(stereo partly specified)", "inhibition": "6.2% (inactive)"}
{"compound": "CC1CCN(S(=O)(=O)c2nnc(NC(=O)c3cccc([N+](=O)[O-])c3)s2)CC1", "inhibition": "37.1% (inactive)"}
{"compound": "Cc1cccc(-n2ncc3c(NC4CCCCC4)ncnc32)c1", "inhibition": "7.4% (inactive)"}
{"compound": "C/C(CC(=O)NCc1ccc(Cl)cc1)=N\\NC(=O)c1ccccc1F", "inhibition": "4.7% (inactive)"}
{"compound": "O=C(O)c1ccccc1C(=O)c1ccc(-c2ccccc2)cc1", "inhibition": "64.3% (active)"}
{"compound": "O=C(Nc1nnc(S(=O)(=O)N2CCCCC2)s1)c1ccc(Cl)cc1", "inhibition": "47.8% (inactive)"}
{"compound": "Cc1cc(C(=O)COc2cccnc2[N+](=O)[O-])c(C)n1-c1ccccc1", "inhibition": "20.6% (inactive)"}
{"compound": "CCCc1nnc(NC(=O)CCC(=O)N2CCN(Cc3ccc(Cl)cc3)CC2)s1", "inhibition": "53.2% (active)"}
{"compound": "O=C(NCCc1ccccn1)c1ccc(OC2CCN(Cc3ccccn3)CC2)cc1", "inhibition": "6.5% (inactive)"}
{"compound": "CCOC(=O)/C(C#N)=C1/SC(CC)C(=O)N1c1ccc(Br)cc1", "note": "(stereo unspecified)", "inhibition": "-8.1% (inactive)"}
{"compound": "CCN1CCN(C2=C(NS(=O)(=O)c3ccc(C)cc3)C(=O)c3ccccc3C2=O)CC1", "inhibition": "38% (inactive)"}
{"compound": "CCN=C1NN=C(c2ccc(C)cc2)CS1", "inhibition": "-71.4% (inactive)"}
{"compound": "C=CCn1c(-c2cc3cccc(OC)c3o2)n[nH]c1=S", "inhibition": "-1.5% (inactive)"}
{"compound": "CC(SCc1ccccc1)C(=O)NC1CCCC1", "note": "(stereo unspecified)", "inhibition": "-2.5% (inactive)"}
{"compound": "Cc1cc(NC(=O)CSc2ccc3nnc(-c4ccc(Cl)cc4)n3n2)no1", "inhibition": "5.8% (inactive)"}
{"compound": "C=CCNS(=O)(=O)CC12CCC(CC1=O)C2(C)C", "note": "(stereo unspecified)", "inhibition": "5.2% (inactive)"}
{"compound": "O=C(O)c1ccccc1C(=O)Nc1ccc(Oc2ccccc2)cc1", "inhibition": "7.7% (inactive)"}
{"compound": "COC(=O)Cc1ccc(NC(=O)c2ccc(C)c(C)c2)cc1", "inhibition": "-48.4% (inactive)"}
{"compound": "O=C(CNC(=O)C1COc2ccccc2O1)N/N=C\\c1ccccc1Cl", "note": "(stereo unspecified)", "inhibition": "19.9% (inactive)"}
{"compound": "O=C(c1ccc(S(=O)(=O)Cc2cc(F)ccc2F)c([N+](=O)[O-])c1)N1CCCC1", "inhibition": "3.3% (inactive)"}
{"compound": "O=C(Nc1cc2ccccc2oc1=O)c1ccccc1", "inhibition": "18.1% (inactive)"}
{"compound": "COc1cccc(/C=N/NC(=O)C[n+]2ccccc2)c1O", "inhibition": "1% (inactive)"}
{"compound": "O=C(c1ccco1)N1CCCC(c2nc3c(nnn3Cc3c(Cl)cccc3Cl)c(=O)[nH]2)C1", "note": "(stereo unspecified)", "inhibition": "-43.2% (inactive)"}
{"compound": "COC(=O)C1=C(C)N(CCc2ccc(OC)cc2)C(=O)C1", "inhibition": "-0.9% (inactive)"}
{"compound": "O=[N+]([O-])c1ccc(CSc2nnc(Cc3ccccc3)o2)cc1", "inhibition": "1.1% (inactive)"}
{"compound": "Cc1ccc(N2CC(C(=O)N3CCN(C(=O)c4ccco4)CC3)CC2=O)cc1", "note": "(stereo unspecified)", "inhibition": "3.8% (inactive)"}
{"compound": "Cc1cc(C(=O)CSc2nnc3ccccn23)c(C)n1-c1ccccc1", "inhibition": "66.8% (active)"}
{"compound": "CC1CCN(S(=O)(=O)c2ccc(S(=O)(=O)N3CCCC3)cc2)CC1", "inhibition": "-1.3% (inactive)"}
{"compound": "Cc1csc(N/N=C/c2ccccn2)n1", "inhibition": "-60.9% (inactive)"}
{"compound": "c1cc2c(cc1C1=NNC(=NC3CC3)SC1)OCCO2", "inhibition": "85.7% (active)"}
{"compound": "Cc1cc(C(=O)CN2C(=O)C3CC=CCC3C2=O)c(C)n1-c1ccccc1", "note": "(stereo unspecified)", "inhibition": "-109% (inactive)"}
{"compound": "Cc1c(O)nc(SCC(=O)Nc2cccc(C(F)(F)F)c2)n(-c2ccccc2)c1=O", "inhibition": "-0.1% (inactive)"}
{"compound": "COc1ccc(CS(=O)(=O)/C(Cl)=C(/Cl)C(=O)Nc2ccc(OC)nc2)cc1", "inhibition": "79.2% (active)"}
{"compound": "CCn1c(=O)c(C(=O)Nc2ccccc2S(N)(=O)=O)c(O)c2ccccc21", "inhibition": "-12.7% (inactive)"}
{"compound": "COc1ccc(N2C(=O)NC3CC2(C)Oc2ccccc23)cc1", "note": "(stereo unspecified)", "inhibition": "15.5% (inactive)"}
{"compound": "CCOc1ccc(-c2nc(CSCC(=O)NCc3ccco3)c(C)o2)cc1", "inhibition": "9.4% (inactive)"}
{"compound": "C/C(=C\\c1ccccc1)CN1CCN(Cc2ccc(C)o2)C(CCO)C1", "note": "(stereo unspecified)", "inhibition": "-6.3% (inactive)"}
{"compound": "COc1cc(NC(C)=O)ccc1-c1cc2ccccc2oc1=O", "inhibition": "-3.4% (inactive)"}
{"compound": "Cc1cc(C)c2c(N)c(C(=O)Nc3nccs3)sc2n1", "inhibition": "-123% (inactive)"}
{"compound": "C=C1CCC[C@]2(C)C[C@H]3OC(=O)C(CNC(C)(CO)CO)[C@H]3CC12", "note": "(stereo partly specified)", "inhibition": "3.4% (inactive)"}
{"compound": "CC(C)CN1CCN(CCCc2ccccc2)C(CCO)C1", "note": "(stereo unspecified)", "inhibition": "-35.5% (inactive)"}
{"compound": "CCO[C@@H]1OC(C(=O)NCc2ccccc2)=C[C@H](c2ccc(Br)cc2)[C@H]1CCCO", "inhibition": "-1.4% (inactive)"}
{"compound": "COc1ccc(OC)c(S(=O)(=O)N(C)CC(=O)Nc2ccc3c(c2)OCO3)c1", "inhibition": "4.6% (inactive)"}
{"compound": "O=S(=O)(Nc1nc2ccccc2nc1Nc1ccc2c(c1)OCO2)c1ccccc1", "inhibition": "26% (inactive)"}
{"compound": "O=C(CCl)N(c1ccccc1)C1CCCCC1", "inhibition": "52.5% (active)"}
{"compound": "COc1cc(C(=O)NCc2ccncc2)cc(OC)c1OC", "inhibition": "10.3% (inactive)"}
{"compound": "Cc1cc(NC(=O)CSc2ncnc3ccccc23)no1", "inhibition": "20% (inactive)"}
{"compound": "Cc1nn(-c2nc3ccccc3[nH]2)c(N)c1-c1ccccc1", "inhibition": "-163% (inactive)"}
{"compound": "Oc1ccc(Br)cc1CNc1ccccn1", "inhibition": "-10.8% (inactive)"}
{"compound": "CC1(C)CC(N2CCCCC2)=CC(=[N+]2CCCCC2)C1", "inhibition": "44.9% (inactive)"}
{"compound": "Cc1nn(-c2ccc(C(=O)O)cc2)c(C)c1Cl", "inhibition": "11.5% (inactive)"}
{"compound": "Cc1ccccc1S(=O)(=O)Oc1cccc2c(O)cccc12", "inhibition": "1.5% (inactive)"}
{"compound": "O=C(CN1CCN(S(=O)(=O)c2ccc(Cl)cc2)CC1)NC1CCCC1", "inhibition": "-2.2% (inactive)"}
{"compound": "CCS(=O)(=O)N1CCN(c2ncnc3sc(C)c(C)c23)CC1", "inhibition": "18% (inactive)"}
{"compound": "COCCNC(=O)C1CC(c2ccc([N+](=O)[O-])cc2)=NO1", "note": "(stereo unspecified)", "inhibition": "21% (inactive)"}
{"compound": "Cc1ccc(-n2nnc3c(=O)n(CC(=O)NCc4ccco4)cnc32)cc1", "inhibition": "17.7% (inactive)"}
{"compound": "Clc1ccc(-n2ncc3c(N4CCCCCC4)ncnc32)cc1", "inhibition": "70.6% (active)"}
{"compound": "CCc1nc2ccccc2n1CC(O)COCC1CC=CCC1", "note": "(stereo unspecified)", "inhibition": "-7.7% (inactive)"}
{"compound": "COc1ccc(-c2cc(C(F)(F)F)c(C#N)c(SCC(=O)O)n2)cc1", "inhibition": "9.7% (inactive)"}
{"compound": "CC(=O)c1cn(CC(=O)Nc2ccccc2F)c2ccccc12", "inhibition": "30.8% (inactive)"}
{"compound": "CCS(=O)(=O)C1=NN2C(=N)/C(=C\\c3ccc(OS(=O)(=O)c4ccccc4)c(OC)c3)C(=O)N=C2S1", "inhibition": "12.5% (inactive)"}
{"compound": "Cc1ccc(C(=O)NCCNc2ccc([N+](=O)[O-])cc2C(F)(F)F)cc1", "inhibition": "16.4% (inactive)"}
{"compound": "Cc1cc(-n2c(C)cc(C(=O)CSc3ncnc4ccccc34)c2C)no1", "inhibition": "52.3% (active)"}
{"compound": "CCOC(=O)c1cnc2nc(C)[nH]n2c1=O", "inhibition": "-11% (inactive)"}
{"compound": "O=C(CN1C(=O)c2ccccc2S1(=O)=O)c1cccc(Br)c1", "inhibition": "0.6% (inactive)"}
{"compound": "COc1ccc(NC(=O)c2cc([N+](=O)[O-])ccc2N2CCCC2)cc1", "inhibition": "7.4% (inactive)"}
{"compound": "CC[n+]1c(/C=C/c2ccc(OC)c(OC)c2)ccc2ccccc21", "inhibition": "-117% (inactive)"}
